Laboratory results reported in the supplement of paper PMC11732987, “Enantioselective OTUD7B fragment discovery through chemoproteomics screening and high-throughput optimisation” (Communications Chemistry, 2025).

Tests used:
Assay in all cases: log2 ratio of Biotin-Ahx-Ub-VS probe labelling (fragment/DMSO); higher = less target engagement (more negative = stronger competition), active = hit call of the paper (q ≤ 0.05, log2 ratio ≤ -1)
Conditions in all cases: compound concentration: 200 uM; treatment time: 3 h
[1] = biological target: T1, OTUD6B (UniProt Q8N6M0)
T1 sequence (whole entry): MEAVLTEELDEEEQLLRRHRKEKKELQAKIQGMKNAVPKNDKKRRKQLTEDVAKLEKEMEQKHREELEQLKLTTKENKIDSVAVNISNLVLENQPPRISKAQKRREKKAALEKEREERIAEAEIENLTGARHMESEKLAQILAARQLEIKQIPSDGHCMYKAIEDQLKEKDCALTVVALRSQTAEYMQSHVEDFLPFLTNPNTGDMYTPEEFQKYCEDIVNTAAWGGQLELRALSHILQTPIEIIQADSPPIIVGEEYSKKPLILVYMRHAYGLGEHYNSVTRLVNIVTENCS
Method in brief: (§1)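 Average log2 ratios of fragment over vehicle were obtained by unpaired t-test from global-median-normalised Spectronaut label-free quantities. Proteins with ≥2 unique peptides were included. HEK293T lysate (495 µg per sample) was treated in triplicate with fragment at 200 µM or vehicle for 3 h, then with Biotin-Ahx-Ub-VS at 0.5 µM final for 1 h, and labelled DUBs were NeutrAvidin-enriched and run by diaPASEF LC-MS/MS.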

[2] = biological target: T2, OTUD7B (UniProt Q6GQQ9)
T2 sequence (whole entry): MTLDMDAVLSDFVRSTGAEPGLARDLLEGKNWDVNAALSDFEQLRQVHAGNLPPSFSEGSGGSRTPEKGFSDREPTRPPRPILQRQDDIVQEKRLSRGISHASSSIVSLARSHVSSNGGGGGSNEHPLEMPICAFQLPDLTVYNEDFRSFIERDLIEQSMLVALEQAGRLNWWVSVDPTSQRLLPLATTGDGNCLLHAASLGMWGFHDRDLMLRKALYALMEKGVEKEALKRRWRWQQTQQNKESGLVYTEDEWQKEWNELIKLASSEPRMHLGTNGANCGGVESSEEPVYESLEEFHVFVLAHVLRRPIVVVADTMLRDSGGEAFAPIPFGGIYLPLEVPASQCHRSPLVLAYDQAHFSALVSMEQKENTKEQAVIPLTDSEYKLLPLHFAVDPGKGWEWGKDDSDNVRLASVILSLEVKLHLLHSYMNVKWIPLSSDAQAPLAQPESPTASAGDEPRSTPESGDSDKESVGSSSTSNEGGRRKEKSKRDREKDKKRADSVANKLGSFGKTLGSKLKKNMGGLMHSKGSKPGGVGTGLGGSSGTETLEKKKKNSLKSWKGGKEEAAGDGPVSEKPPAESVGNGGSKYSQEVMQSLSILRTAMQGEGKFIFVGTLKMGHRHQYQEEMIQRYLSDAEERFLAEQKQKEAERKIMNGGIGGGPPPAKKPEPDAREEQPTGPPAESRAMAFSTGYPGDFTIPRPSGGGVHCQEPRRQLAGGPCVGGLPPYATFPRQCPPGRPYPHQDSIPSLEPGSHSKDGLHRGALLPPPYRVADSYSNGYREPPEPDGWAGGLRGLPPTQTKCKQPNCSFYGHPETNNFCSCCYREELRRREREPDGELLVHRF
Method in brief: as §1

[3] = biological target: PRPF8 (UniProt Q6P2Q9)
Method in brief: as §1

[4] = biological target: T3, PSMD7 (UniProt P51665)
T3 sequence (whole entry): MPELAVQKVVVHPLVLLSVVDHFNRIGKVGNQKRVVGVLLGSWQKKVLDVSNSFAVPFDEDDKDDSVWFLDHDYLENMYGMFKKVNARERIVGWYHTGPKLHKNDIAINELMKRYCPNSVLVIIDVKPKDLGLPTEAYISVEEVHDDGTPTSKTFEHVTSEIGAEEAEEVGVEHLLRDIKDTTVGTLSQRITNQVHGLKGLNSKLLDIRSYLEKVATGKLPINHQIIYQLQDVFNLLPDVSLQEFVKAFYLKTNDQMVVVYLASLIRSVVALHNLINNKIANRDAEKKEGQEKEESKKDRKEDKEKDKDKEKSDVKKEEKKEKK
Method in brief: as §1

[5] = biological target: UCHL1 (UniProt P09936)
UCHL1, sequence (P09936 whole entry, looked up): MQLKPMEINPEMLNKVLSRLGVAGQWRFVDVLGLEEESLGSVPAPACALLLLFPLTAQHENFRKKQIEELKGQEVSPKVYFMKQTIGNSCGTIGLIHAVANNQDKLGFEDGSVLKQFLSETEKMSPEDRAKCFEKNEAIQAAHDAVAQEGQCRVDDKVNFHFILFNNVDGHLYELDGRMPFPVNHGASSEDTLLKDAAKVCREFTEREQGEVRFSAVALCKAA
Method in brief: as §1

[6] = biological target: T4, UCHL3 (UniProt P15374)
T4 sequence (whole entry): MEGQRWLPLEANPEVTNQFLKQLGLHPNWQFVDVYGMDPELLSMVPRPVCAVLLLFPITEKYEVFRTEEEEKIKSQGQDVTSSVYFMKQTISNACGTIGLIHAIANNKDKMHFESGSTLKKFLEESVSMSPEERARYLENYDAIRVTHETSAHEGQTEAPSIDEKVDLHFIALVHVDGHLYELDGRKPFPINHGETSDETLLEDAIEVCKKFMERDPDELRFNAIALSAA
Method in brief: as §1

[7] = biological target: T5, UCHL5 (UniProt Q9Y5K5)
T5 sequence (whole entry): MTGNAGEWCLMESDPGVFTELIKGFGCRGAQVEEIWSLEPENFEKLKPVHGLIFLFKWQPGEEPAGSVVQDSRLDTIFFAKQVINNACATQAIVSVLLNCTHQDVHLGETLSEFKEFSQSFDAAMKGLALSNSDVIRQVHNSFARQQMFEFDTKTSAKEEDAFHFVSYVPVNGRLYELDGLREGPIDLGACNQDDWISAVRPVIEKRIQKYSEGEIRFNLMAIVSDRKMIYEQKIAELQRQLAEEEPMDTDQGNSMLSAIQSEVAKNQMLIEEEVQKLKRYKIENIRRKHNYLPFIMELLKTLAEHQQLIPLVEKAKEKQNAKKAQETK
Method in brief: as §1

[8] = biological target: USP10 (UniProt Q14694)
USP10, sequence (Q14694 whole entry): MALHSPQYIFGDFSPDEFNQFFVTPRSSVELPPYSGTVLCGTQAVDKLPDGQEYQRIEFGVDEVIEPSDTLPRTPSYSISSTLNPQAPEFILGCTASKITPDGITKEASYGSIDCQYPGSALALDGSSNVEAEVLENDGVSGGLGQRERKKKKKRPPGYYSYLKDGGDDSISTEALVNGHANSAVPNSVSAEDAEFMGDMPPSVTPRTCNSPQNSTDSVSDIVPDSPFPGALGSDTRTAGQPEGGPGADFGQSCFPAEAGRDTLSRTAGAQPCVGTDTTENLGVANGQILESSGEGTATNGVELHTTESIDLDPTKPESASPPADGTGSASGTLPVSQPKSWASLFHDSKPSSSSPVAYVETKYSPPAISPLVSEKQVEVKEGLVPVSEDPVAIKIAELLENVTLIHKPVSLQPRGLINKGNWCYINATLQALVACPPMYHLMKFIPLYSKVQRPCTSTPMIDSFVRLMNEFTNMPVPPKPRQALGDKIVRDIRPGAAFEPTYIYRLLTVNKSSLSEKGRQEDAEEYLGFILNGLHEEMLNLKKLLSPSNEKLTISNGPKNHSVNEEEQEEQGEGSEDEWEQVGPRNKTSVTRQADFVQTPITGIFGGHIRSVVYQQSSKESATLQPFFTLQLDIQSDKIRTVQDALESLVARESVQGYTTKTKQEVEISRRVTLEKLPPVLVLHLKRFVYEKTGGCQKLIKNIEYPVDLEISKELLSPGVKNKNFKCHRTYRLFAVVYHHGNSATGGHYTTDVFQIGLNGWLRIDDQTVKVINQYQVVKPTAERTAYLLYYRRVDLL
Method in brief: as §1

[9] = biological target: T6, USP15 (UniProt Q9Y4E8)
T6 sequence (whole entry): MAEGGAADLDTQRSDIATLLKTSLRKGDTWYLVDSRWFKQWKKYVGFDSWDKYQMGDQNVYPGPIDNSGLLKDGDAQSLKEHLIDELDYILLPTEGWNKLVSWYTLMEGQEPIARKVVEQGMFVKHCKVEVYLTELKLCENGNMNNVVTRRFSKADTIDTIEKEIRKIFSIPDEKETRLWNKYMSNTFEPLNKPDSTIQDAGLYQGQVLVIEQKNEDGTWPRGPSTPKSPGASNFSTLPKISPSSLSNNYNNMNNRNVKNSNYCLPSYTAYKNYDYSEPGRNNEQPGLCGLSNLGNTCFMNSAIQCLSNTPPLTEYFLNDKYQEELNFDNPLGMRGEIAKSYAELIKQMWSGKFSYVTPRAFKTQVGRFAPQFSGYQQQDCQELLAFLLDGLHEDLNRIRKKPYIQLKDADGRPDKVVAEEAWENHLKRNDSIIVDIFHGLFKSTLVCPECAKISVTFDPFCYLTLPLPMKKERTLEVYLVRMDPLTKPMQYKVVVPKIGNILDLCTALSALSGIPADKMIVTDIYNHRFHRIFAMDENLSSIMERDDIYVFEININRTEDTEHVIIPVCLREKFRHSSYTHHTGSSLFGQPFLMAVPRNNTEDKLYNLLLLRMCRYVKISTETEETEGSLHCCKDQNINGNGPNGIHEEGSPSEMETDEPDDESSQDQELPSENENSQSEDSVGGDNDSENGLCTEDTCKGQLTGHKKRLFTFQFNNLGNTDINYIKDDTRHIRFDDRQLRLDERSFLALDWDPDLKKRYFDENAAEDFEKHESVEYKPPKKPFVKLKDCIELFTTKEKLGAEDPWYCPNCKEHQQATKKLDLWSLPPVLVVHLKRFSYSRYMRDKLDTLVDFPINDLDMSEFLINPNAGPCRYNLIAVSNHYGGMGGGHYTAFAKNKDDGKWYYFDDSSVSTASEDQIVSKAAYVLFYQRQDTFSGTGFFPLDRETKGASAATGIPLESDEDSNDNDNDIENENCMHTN
Method in brief: as §1

[10] = biological target: USP16 (UniProt Q9Y5T5)
USP16, sequence (Q9Y5T5 whole entry, looked up): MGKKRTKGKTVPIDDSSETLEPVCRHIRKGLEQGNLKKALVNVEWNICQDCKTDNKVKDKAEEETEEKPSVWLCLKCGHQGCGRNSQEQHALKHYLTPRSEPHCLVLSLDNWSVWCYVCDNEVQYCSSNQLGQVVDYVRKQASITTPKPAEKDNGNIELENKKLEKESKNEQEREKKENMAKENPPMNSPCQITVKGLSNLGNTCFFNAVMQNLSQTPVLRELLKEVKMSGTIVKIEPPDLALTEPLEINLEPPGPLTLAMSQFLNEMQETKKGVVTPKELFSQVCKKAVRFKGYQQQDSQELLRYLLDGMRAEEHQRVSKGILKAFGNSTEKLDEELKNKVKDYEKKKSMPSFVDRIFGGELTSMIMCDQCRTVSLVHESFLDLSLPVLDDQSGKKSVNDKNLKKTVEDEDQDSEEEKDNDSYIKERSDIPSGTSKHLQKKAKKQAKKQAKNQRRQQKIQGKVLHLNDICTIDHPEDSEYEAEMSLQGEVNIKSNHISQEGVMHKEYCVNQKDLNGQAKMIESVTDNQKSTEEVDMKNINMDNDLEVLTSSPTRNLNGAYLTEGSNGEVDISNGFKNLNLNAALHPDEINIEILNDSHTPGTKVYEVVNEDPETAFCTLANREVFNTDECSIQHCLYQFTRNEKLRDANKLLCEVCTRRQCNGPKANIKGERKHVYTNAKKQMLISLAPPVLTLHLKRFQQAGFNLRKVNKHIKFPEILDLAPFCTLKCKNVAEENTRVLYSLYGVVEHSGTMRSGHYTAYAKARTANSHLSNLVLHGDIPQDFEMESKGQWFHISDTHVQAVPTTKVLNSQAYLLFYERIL
Method in brief: as §1

Measured: log2 ratio of Biotin-Ahx-Ub-VS probe labelling

Cc1nnc(C(NC(=O)CCl)c2ccccc2)n1C (stereo not given)
inactive: [1] 0.622 | [2] 0.355 | [3] -0.283 | [4] 0.357 | [5] 0.102 | [6] 0.364 | [7] 0.534 | [8] 0.157 | [9] 0.629 | [10] -0.384
